In all, about 69,000 compounds went through this assay and about 8,600 (12%) showed an effect of 50% or more. This excerpt belongs to a sample that is enriched for strong results.
These compounds were tested on Plasmodium berghei (assay: Screen against P. berghei liver stage (PbLuc), transformed with Luciferase, at 10uM). Conditions: tested at 10 uM.
Assay type: functional, HepG2

Row | Structure (SMILES) | INHIBITION [%]
1 | O=C(c1ccoc1)N1CC[C@H]2[C@H]1CCN2S(=O)(=O)C1CC1 | 44.8
2 | CC(=O)NCC(=O)N1Cc2nccn2CC(CN(C)C(C)C)C1 (centres undefined) | 5.44
3 | Cc1c(CCC(=O)N2CCOC(c3cnccn3)C2)cnn1C (centres undefined) | -10.4
4 | Cn1cccc1C(=O)NC[C@H]1C[C@@H]2CN(C(=O)c3ccno3)C[C@H]2O1 | 42.3
5 | Cn1cc(CN2CCc3c(CNC(=O)C4CC4)cncc3C2)cn1 | -17.2
6 | NCC1CCN(c2cnn(CCCn3cccn3)c(=O)c2)CC1 | 61
7 | CC(C)c1sc(Br)nc1C(=O)NCc1ccncc1 | 45.3
8 | Cc1cccc(CNC(=O)CC2CCN(Cc3ccccn3)CC2)n1 | 18.3
9 | CC(=O)N1CC(C)CN(C(=O)c2cnccn2)c2ccccc21 (centres undefined) | 60.7
10 | c1csc(-c2noc(C3CN(Cc4ccc5c(c4)CCO5)C3)n2)c1 | 52.5
11 | CCOCC(O)CN1CCN(C(=O)c2cc(F)cc(F)c2)CC1 (centres undefined) | 3.73
12 | COCCN1CCN(c2cccc(C)n2)Cc2ccc(C)nc21 | 53.9
13 | CC1CCN(C(=O)c2sccc2-n2cnnn2)CC1 | 20.3
14 | CN(Cc1cccc(F)c1)C(=O)CN1CCCCC1Cn1cncn1 (centres undefined) | 13.5
15 | Cc1ncncc1C(=O)N1C[C@@H]2CC[C@H]1CN(C(=O)c1ccncc1)C2 | -19.2
16 | O=S(=O)(c1cnccc1N1CCN(CCO)CC1)N1CCOCC1 | 36.8
17 | COCCN1CCCC(c2cncc(Oc3ccccc3OC)n2)C1 (centres undefined) | -5.71
18 | CCc1ccc(CN(CCN(C)C)Cc2ccc(C)s2)nc1 | 22
19 | CN(CC(C)(CO)CO)C(=O)Nc1cc(Cl)cc(Cl)c1 | 26.515
20 | O=C(Cn1cnc2sccc2c1=O)NCCCc1nnc2ccccn12 | 28.3
21 | CCn1nnnc1-c1cccc(NC(=O)CCOC(C)C)c1 | 4.01
22 | CC(NC(=O)c1ccc(C#N)cn1)C1(N2CCOCC2)CCCC1 (centres undefined) | 37.1
23 | Cc1nn(-c2ncnc3[nH]cnc23)c2c1C(CC(C)C)CC(=O)N2 (centres undefined) | -4.35

Row | Structure (SMILES) | INHIBITION [%]
24 | CC(C)CCN1C[C@@H]2C[C@H](C(=O)NCc3ccccc3)[C@H](C1)O2 | 11.6
25 | Cc1c(NC(=O)c2ncn[nH]2)cccc1C(=O)NC(C)(C)C | 59.5
26 | Nc1nccc(C2CCCN2CCc2ccccc2)n1 (centres undefined) | 37.8
27 | CCS(=O)(=O)N1C[C@@H]2CN(Cc3cnn(C)c3)CCO[C@@H]2C1 | -13
28 | COCCS(=O)(=O)Nc1ccc(-n2cncn2)c(F)c1 | 56.5
29 | CCc1ccc(C(C)NC(=O)N2CCC(n3cncn3)CC2)cc1 (centres undefined) | -73.1
30 | Cc1cc(C(=O)N(C)Cc2cnn(C)c2C)n(C)n1 | 68.9
31 | Cc1cccc(Nc2ccc(C3CCCCN3)cn2)n1 (centres undefined) | 70.3
32 | COCCN1CC[C@H]2CN(Cc3ccc(C)s3)C[C@@H]2C1=O | -75
33 | CN1CCC(NC(=O)c2cc(Br)cc(Cl)c2O)C1=O (centres undefined) | 20
34 | O=C(Nc1nccs1)C1CCN(Cc2cccc3c2OCCO3)CC1 | 37.6
35 | CCN1CCCC1CNCc1cc2cc(C)c(C)cc2[nH]c1=O (centres undefined) | -29.9
36 | Cc1cnn(CC(C)NCc2nc(-c3cccnc3)no2)c1 (centres undefined) | 15.1
37 | Cn1ncnc1NCc1ccc(F)cc1 | -42.8
38 | CCn1c(=O)nc(N)c2c(-c3ccc(OC)cc3)csc21 | 23.9
39 | C1CCC(CNC2CCCN(Cc3noc(C4CC4)n3)C2)CC1 (centres undefined) | 31.6
40 | Cc1cc(C)c(C#N)c(N2CCC3(CCCN(CCO)C3=O)C2)n1 (centres undefined) | -17.2
41 | COCCOc1ccc(CNc2cnc3ccccc3n2)cn1 | -43
42 | Cc1ncc2c(n1)CCN(C(C(N)=O)c1ccccc1)C2 (centres undefined) | -4.4
43 | Cc1ccoc1C1=NNC(=CN2CCn3c(nnc3C(C)C)C2)O1 | 15.3
44 | CN1C(=O)[C@@H]2CC[C@H]1CN(C(=O)c1nnc3n1CCCCC3)C2 | -89.9
45 | Cc1nc(CN(C)C(=O)C2CC(=O)N(c3cccc(O)c3)C2)cs1 (centres undefined) | 7.6
46 | COCCC(=O)NCCc1nc(N(C)C)ncc1-c1ccncc1 | 2.5

Row | Structure (SMILES) | INHIBITION [%]
47 | O=c1cc2c(nn1CN1CCN(c3ccc(F)cc3)CC1)CCC2 | -6.53
48 | O=C(CC1=CCCCC1)N1CCC(Cn2cc(CCO)nn2)CC1 | 58.5
49 | CCN(Cc1noc(CC(C)C)n1)Cc1ccccc1C(=O)O | 58.2
50 | COc1ccc(C(=O)N2C[C@@H](O)[C@H](NCCc3ncccc3C)C2)cc1 | -15.3
51 | Cn1cc(C(=O)N[C@@H]2CN(Cc3ccoc3)[C@@H]3CCCO[C@@H]32)cn1 | 35.8
52 | O=C(CC1CCN(c2cccnn2)CC1)Nc1cccnc1 | 21.1
53 | Cc1ccc(C(=O)N2CCC3(CCN(C(=O)c4cccnc4)C3)CC2)o1 | 34.7
54 | COc1ccc(C(=O)N2CCN(c3cc(CCN)nc(C)n3)CC2)cc1 | 38.5
55 | Cc1ccc(CC(=O)N2CCN(CC(O)c3ccccc3)CC2)cn1 (centres undefined) | 42.7
56 | O=C(c1sccc1C1CC1)N1CCN(c2nccs2)CC1 | 36.3
57 | Cc1cc(CC(C)NC2CCSCC2)[nH]n1 (centres undefined) | 22.7
58 | Cc1ccc(Nc2nccc(C3CN(C(C)C)C3)n2)nc1 | 61.7
59 | O=C(c1c(O)cnc2ccccc12)N1CCN(CC(F)F)CC1 | -32.1
60 | CN(C)CC(=O)N1CCN(c2cc(N3CCCC3CO)ncn2)CC1 (centres undefined) | -5.1
61 | COc1ccc(CN(Cc2ccsc2)CC2CCCO2)cn1 (centres undefined) | 61.6
62 | COCCC(=O)N1CCCC2(CCN(c3ccccc3)C2=O)C1 (centres undefined) | -3.58
63 | O=C(Nc1c(N2CCCC2)cccc1N1CCCC1)c1cnsn1 | 42.4
64 | CN(Cc1ccccc1)S(=O)(=O)N1C[C@@H](C(=O)O)[C@H](C2CC2)C1 | 61.8
65 | N#Cc1cccc(OCCN2CCn3c(nnc3C3CC3)C2)c1 | -1.14
66 | O=C(Nc1ccccc1)N1CCN(Cc2noc(C3CC3)n2)CC1 | 17.4
67 | c1ccc(CO[C@@H]2CO[C@@]3(CCN(Cc4ccccn4)C3)C2)nc1 | 1.58
68 | CCc1ncc2c(n1)CN(c1cc(NC3CC3)nc(N)n1)C2 | -49.6
69 | COc1cc2cc(C)c(SCCN3CCCCC3)nc2cc1OC | 51.7

Row | Structure (SMILES) | INHIBITION [%]
70 | COc1cccc(C(=O)NC(c2ccccn2)C2CCC(CN)CC2)c1 (centres undefined) | 41.2
71 | CS(=O)(=O)NC1CC(=O)N(c2ccccc2Cl)C1 (centres undefined) | 28.7
72 | COc1cccnc1NC(=O)c1ccc(COCC(F)(F)F)cc1 | 62.4
73 | CN1CC2(CCCN(Cc3ccccc3OCC(=O)O)C2)OC1=O (centres undefined) | 1.37
74 | CC[S+]([O-])CCc1nc(CC(C)C)nn1-c1ccc2c(c1)OCCO2 (centres undefined) | 30.3
75 | CN1CCN(C(=O)NC2CC2)Cc2cccnc21 | 0.547
76 | Cc1ncsc1C(=O)N(Cc1ccccc1)C1CC1 | 33.45
77 | COc1ccc(Cl)cc1S(=O)(=O)N(C)CC(=O)Nc1cccnc1 | 33.4
78 | Cc1cc(CN2C[C@@H]3CC[C@H]2CN(Cc2c(C)noc2C)C3)ccc1F | -63.6
79 | OCc1cnc(Nc2ccccc2)nc1 | -7.27
80 | O=C(c1cc[nH]n1)N(Cc1ccccc1)CC1CCC1 | 72.3
81 | c1ccc(CN2CCOC3(COCCN(c4ncccn4)C3)C2)nc1 (centres undefined) | 20.1
82 | Cc1c(C)n(CC(O)CN2CCCCCC2)c2c(Cl)cccc12 (centres undefined) | -48.6
83 | CS(=O)(=O)NCc1cn2c(n1)CN(Cc1ccoc1)CC2 | -4.02
84 | N#CCCN1CCN(S(=O)(=O)c2ccc(Cl)s2)CC1 | 42
85 | CCc1nccn1C1CCCN(C(=O)c2csc(C3CC3)n2)C1 (centres undefined) | -4.16
86 | Cc1nnsc1CN1C[C@H]2CC[C@@H](C1)N(Cc1c(C)noc1C)C2=O | -42.9
87 | Cc1nc(CN2CCc3cc(C(=O)O)c(N(C)C)nc3CC2)cs1 | 19.4
88 | Cc1nc(-c2cccc(C(=O)O)c2)c[nH]1 | -34.8
89 | CCc1noc(CN(CC)C(=O)CC2C(=O)NCCN2CC(C)(C)C)n1 (centres undefined) | 13.7
90 | COc1ccc(-n2cnnc2SCC(=O)N(C)C(C)C)cn1 | 59.4
91 | OC1(CNCCSCc2ccccc2)CCCNC1 (centres undefined) | 55.4
92 | CCc1nnc2n1CCN(C(=O)c1cc3ccccc3[nH]1)C2 | 18.2

Row | Structure (SMILES) | INHIBITION [%]
93 | COC(=O)c1cccn1C1CCN(Cc2cccnc2)CC1 | 11.6
94 | CO[C@H]1CO[C@@]2(CCCN(S(=O)(=O)c3ccccc3)C2)C1 | 42.7
95 | O=C(c1cccc(F)c1)N1CCC2(CC1)CC(N1CCOCC1)C2 | 1.34
96 | O=C(Cc1ccccc1)N1CCC2(CC(=O)N(c3cccc(F)c3)C2)C1 (centres undefined) | 5.65
97 | Cc1ccc(CN2C(=O)OCC2CO)c2ccccc12 (centres undefined) | 40.3
98 | COCc1ccc(CNCc2c(C)nn(C)c2N(C)C)cc1 | 33.7
99 | Cc1nsc(C(=O)NCCc2ccc(S(N)(=O)=O)cc2)n1 | 69.5
100 | Cc1nccnc1N1CC[C@@H](NC(=O)c2cnccn2)[C@H](O)C1 | -3.19
101 | CN(C)S(=O)(=O)c1ccc(CNc2ccc(Cl)cn2)cc1 | 79.8
102 | O=S(=O)(c1ccc(Cl)s1)N1CCCC(c2ncc[nH]2)C1 (centres undefined) | 50.4
103 | Cc1nn(C(C)C)c(C)c1NC(=O)Nc1cccnc1N1CCCC1 | 26.9
104 | Cc1nc(CN(C)C2CCN(CCCOc3ccccc3C)C2)no1 (centres undefined) | 27.4
105 | COCCC1COC2(CCN(C(=O)c3cccn3C)CC2)C1 (centres undefined) | 20.6
106 | Cc1cc(NC(=O)C(c2cccc(F)c2)N2CCOCC2)ccn1 (centres undefined) | 41.1
107 | Cc1oc(C)c(C(=O)NCc2cccnc2N(C)C)c1C | 50.4
108 | O=c1n(Cc2cccc(F)c2)nc2ncccn12 | -31.7
109 | NC(=O)N1CC[C@H](O)[C@@H]1Cc1cccnc1 | 38.1
110 | CCOCCCNC(=O)C1CCC(=O)N(CCc2ccc(Cl)cc2)C1 (centres undefined) | 16.3
111 | O[C@H]1CN(c2nc(-c3ccccc3)no2)C[C@@H]1N1CCOCC1 | -22.7
112 | Cc1ncnc(NCCCN2CCCCC2CO)c1C (centres undefined) | -17.8
113 | Cc1nn(C)c(C)c1-c1ccc(=O)n(C(C)C(=O)NCc2ccco2)n1 (centres undefined) | 15.7
114 | O=C(c1cc(-n2cccn2)ccn1)N1CCOc2ncccc21 | 30.5
